This is an account of results in paper PMC7862700, “An all-to-all approach to the identification of sequence-specific readers for epigenetic DNA modifications on cytosine”.

What all share (assay): DAPPL (digital affinity profiling via proximity ligation, sequencing); 10 mM Tris-HCl pH 7.5, 50 mM NaCl, 1 mM DTT, 4% glycerol, room temperature, 30 min; GST-TFs on glutathione beads, 16-mer random dsDNA library, 0.1% formaldehyde crosslink after washing; high values mean tight binding
The target of one test is T1, FLI1 (Homo sapiens, UniProt Q01543 1-452).
T1 sequence: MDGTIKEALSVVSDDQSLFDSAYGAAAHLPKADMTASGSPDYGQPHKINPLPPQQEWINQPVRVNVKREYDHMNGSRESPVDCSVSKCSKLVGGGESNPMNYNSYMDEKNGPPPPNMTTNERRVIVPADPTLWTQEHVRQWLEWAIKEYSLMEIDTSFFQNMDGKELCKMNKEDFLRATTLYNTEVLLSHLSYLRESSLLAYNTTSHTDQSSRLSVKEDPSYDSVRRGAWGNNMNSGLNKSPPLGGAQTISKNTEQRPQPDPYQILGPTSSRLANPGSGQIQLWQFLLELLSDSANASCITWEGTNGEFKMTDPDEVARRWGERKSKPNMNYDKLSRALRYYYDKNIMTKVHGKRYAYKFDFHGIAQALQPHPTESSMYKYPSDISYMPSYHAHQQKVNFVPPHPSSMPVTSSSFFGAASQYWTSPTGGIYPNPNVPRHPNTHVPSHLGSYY
The following applies: protein: recombinant; tags: N-terminal GST; dsDNA, one strand shown. The method in brief: (§1)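 Beads coated with glutathione captured GST-fused human transcription factors that had been expressed in yeast, and the factors were then given DNA barcodes and pooled with a tag-only sample. The pools were incubated with 200 nmole of a random double-stranded 16-mer DNA library in Tris/NaCl/DTT/glycerol buffer for 30 min at room temperature, washed, crosslinked with 0.1% formaldehyde and proximity-ligated with BsaI/T4 ligase at 37 °C for 1 h. PCR amplification and Illumina NextSeq500 sequencing came last. Binding signal is each hexamer's read frequency for a factor divided by its frequency for the tag-only sample.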

The next test has as its target T2, ELK1 (Homo sapiens, UniProt P19419 1-428).
T2 sequence: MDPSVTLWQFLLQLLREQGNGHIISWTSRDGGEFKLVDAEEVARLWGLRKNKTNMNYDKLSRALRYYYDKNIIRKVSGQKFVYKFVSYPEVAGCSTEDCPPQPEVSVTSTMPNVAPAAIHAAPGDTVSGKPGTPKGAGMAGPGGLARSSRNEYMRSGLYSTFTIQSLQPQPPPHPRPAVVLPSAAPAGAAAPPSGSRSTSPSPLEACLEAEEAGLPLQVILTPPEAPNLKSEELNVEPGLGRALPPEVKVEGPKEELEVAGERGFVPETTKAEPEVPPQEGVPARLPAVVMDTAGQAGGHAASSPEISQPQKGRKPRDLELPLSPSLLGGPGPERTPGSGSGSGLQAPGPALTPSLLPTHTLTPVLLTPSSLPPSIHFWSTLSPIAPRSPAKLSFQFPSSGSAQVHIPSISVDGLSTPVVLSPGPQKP
The following applies: protein: recombinant; tags: N-terminal GST; dsDNA, one strand shown. The method in brief: as §1

The target in another test is T3, GABPA (Homo sapiens, UniProt Q06546 1-454).
T3 sequence: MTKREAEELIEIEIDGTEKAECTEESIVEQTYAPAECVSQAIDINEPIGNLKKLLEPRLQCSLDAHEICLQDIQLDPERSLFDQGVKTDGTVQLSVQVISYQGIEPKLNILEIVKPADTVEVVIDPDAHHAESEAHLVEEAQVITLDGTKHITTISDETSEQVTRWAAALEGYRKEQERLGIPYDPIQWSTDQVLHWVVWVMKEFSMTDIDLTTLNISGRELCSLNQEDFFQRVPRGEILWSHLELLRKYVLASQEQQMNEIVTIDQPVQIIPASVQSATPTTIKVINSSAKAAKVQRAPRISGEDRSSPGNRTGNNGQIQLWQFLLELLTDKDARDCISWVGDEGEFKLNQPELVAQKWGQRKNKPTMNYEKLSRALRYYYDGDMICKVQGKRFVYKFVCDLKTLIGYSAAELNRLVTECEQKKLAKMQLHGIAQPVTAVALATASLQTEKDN
The settings on record: protein: recombinant; tags: N-terminal GST; dsDNA, one strand shown. The method in brief: as §1

In the next test the target is T4, ERG (Homo sapiens, UniProt P11308 1-479).
T4 sequence: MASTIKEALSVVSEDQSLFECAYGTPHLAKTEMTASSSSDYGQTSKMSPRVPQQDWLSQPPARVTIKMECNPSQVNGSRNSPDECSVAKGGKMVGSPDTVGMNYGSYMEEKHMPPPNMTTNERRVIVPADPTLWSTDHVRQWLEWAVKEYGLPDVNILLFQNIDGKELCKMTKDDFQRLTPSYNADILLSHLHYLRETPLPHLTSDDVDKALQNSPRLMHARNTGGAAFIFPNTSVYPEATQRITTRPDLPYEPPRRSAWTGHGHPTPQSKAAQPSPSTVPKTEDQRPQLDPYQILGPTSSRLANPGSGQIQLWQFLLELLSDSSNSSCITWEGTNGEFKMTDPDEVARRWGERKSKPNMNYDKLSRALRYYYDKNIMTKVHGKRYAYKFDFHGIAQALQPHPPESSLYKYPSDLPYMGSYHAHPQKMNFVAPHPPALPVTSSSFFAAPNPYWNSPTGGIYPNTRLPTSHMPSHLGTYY
The settings on record: protein: recombinant; tags: N-terminal GST; dsDNA, one strand shown. Put shortly: as §1

The next test addresses ELF1 (Homo sapiens, UniProt P32519 1-619). The following applies: protein: recombinant; tags: N-terminal GST; dsDNA, one strand shown. Put shortly: as §1
The next test deals with T5, EHF (Homo sapiens, UniProt Q9NZC4 1-300).
T5 sequence: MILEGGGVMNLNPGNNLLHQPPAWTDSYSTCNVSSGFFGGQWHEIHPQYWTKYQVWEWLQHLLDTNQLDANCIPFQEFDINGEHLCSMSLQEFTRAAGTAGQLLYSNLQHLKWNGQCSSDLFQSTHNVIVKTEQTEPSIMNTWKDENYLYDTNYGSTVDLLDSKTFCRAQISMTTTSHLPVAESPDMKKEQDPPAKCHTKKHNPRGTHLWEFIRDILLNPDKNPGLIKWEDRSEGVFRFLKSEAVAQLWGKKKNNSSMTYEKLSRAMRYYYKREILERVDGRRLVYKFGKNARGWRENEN
The settings on record: protein: recombinant; tags: N-terminal GST; dsDNA, one strand shown. The method in brief: as §1

For another test, the target named is SPIB (Homo sapiens, UniProt Q01892 1-262). The following applies: protein: recombinant; tags: N-terminal GST; dsDNA, one strand shown. The method in brief:
as §1

The target in another test is T6, ELK3 (Homo sapiens, UniProt P41970 1-407).
T6 sequence: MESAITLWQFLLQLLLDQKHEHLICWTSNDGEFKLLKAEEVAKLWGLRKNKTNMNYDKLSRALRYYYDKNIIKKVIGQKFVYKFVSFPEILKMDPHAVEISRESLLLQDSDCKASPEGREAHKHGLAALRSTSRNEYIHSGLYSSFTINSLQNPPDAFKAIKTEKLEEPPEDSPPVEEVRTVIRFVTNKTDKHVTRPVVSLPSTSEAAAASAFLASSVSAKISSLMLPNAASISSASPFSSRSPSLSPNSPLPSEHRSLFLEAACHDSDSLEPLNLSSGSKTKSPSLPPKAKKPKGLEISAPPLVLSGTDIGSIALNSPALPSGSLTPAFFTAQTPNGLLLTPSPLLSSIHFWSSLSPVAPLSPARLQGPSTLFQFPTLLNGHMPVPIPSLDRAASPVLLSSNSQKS
The settings on record: protein: recombinant; tags: N-terminal GST; dsDNA, one strand shown. The method in brief: as §1

The next test concerns the target T7, FEV (Homo sapiens, UniProt Q99581 1-238).
T7 sequence: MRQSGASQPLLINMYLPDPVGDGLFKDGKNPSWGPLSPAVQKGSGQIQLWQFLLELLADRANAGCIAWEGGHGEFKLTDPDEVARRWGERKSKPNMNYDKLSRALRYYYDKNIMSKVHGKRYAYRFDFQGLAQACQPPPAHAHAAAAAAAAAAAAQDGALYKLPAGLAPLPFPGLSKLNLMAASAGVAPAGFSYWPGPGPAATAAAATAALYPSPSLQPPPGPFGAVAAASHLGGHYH
The following applies: protein: recombinant; tags: N-terminal GST; dsDNA, one strand shown. Put shortly:
as §1

The target in the next test is ETV5 (Homo sapiens, UniProt P41161 1-510). The settings on record: protein: recombinant; tags: N-terminal GST; dsDNA, one strand shown. The method in brief:
as §1

Another test addresses HSF1 (Homo sapiens, UniProt Q00613 1-529). The settings on record: protein: recombinant; tags: N-terminal GST; chain copies: 3; dsDNA, one strand shown. Put shortly:
as §1

For the next test, the target named is T8, SPIC (Homo sapiens, UniProt Q8N5J4 1-248).
T8 sequence: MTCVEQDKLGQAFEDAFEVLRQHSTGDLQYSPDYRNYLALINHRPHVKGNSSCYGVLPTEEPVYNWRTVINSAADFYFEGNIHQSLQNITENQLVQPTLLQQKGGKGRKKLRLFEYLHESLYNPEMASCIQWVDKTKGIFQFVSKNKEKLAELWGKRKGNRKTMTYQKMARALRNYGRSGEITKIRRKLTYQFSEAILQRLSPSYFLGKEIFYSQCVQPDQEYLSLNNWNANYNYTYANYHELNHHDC
The settings on record: protein: recombinant; tags: N-terminal GST; dsDNA, one strand shown. The method in brief: as §1

The next test addresses ELF4 (Homo sapiens, UniProt Q99607 1-663). The following applies: protein: recombinant; tags: N-terminal GST; dsDNA, one strand shown. The method in brief:
as §1

Another test has as its target T9, ETV2 (Homo sapiens, UniProt O00321 1-342).
T9 sequence: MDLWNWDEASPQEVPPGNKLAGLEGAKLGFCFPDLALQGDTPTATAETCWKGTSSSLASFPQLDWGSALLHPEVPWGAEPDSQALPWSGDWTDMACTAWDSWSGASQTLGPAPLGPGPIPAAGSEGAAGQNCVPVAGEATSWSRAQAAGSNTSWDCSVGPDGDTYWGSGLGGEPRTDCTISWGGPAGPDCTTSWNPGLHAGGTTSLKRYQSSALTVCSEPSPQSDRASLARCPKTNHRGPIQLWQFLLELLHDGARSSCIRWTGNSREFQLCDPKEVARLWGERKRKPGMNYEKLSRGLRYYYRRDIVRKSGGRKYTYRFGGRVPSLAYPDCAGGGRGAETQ
The settings on record: protein: recombinant; tags: N-terminal GST; dsDNA, one strand shown. Put shortly:
as §1

The target in another test is CRX (Homo sapiens, UniProt O43186 1-299). The settings on record: protein: recombinant; tags: N-terminal GST; dsDNA, one strand shown. The method in brief: as §1
CRX, sequence (O43186 whole entry): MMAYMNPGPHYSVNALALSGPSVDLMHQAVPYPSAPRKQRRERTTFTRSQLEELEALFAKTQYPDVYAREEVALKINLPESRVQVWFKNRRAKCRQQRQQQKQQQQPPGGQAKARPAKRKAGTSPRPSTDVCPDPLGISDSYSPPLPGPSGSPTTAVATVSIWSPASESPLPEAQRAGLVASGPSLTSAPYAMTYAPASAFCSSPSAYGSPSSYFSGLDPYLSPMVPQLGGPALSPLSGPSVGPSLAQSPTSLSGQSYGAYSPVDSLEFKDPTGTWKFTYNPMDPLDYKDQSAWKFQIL
The next test addresses ETV1 (Homo sapiens, UniProt P50549 1-477). The following applies: protein: recombinant; tags: N-terminal GST; dsDNA, one strand shown. The method in brief:
as §1

SPIB, sequence (Q01892 whole entry): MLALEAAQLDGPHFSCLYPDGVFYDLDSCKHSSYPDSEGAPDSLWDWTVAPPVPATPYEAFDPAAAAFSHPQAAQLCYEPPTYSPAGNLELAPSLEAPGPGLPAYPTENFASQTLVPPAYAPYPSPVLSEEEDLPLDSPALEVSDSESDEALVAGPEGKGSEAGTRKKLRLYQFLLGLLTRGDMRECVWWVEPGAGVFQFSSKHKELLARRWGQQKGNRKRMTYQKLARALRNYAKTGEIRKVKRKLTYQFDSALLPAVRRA
ETV1, sequence (P50549 whole entry): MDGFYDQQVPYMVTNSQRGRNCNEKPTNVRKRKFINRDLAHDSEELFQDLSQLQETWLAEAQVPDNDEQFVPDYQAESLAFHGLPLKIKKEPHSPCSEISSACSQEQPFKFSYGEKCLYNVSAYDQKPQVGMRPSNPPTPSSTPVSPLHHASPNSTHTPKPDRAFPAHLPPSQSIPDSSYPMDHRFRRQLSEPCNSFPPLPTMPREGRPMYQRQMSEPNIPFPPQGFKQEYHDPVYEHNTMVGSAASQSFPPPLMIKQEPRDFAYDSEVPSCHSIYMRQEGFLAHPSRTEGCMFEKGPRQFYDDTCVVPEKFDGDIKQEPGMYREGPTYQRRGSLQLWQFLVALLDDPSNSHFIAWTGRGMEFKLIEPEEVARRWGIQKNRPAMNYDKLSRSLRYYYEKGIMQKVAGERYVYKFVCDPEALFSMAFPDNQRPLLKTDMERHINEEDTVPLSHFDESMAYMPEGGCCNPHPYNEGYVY
HSF1, sequence (Q00613 whole entry): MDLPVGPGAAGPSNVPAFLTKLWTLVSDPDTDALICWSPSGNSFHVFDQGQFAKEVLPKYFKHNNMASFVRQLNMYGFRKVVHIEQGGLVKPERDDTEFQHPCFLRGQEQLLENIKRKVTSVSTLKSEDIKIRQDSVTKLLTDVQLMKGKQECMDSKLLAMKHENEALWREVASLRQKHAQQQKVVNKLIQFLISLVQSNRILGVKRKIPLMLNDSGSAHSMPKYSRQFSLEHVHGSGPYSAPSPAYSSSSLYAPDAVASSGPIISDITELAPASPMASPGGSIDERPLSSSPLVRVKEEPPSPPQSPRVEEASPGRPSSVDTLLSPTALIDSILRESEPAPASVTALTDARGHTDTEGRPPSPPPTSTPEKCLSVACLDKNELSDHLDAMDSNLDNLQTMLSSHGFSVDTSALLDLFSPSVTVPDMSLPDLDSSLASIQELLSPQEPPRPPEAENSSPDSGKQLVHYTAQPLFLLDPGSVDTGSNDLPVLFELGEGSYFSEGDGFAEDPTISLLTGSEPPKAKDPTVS
ETV5, sequence (P41161 whole entry): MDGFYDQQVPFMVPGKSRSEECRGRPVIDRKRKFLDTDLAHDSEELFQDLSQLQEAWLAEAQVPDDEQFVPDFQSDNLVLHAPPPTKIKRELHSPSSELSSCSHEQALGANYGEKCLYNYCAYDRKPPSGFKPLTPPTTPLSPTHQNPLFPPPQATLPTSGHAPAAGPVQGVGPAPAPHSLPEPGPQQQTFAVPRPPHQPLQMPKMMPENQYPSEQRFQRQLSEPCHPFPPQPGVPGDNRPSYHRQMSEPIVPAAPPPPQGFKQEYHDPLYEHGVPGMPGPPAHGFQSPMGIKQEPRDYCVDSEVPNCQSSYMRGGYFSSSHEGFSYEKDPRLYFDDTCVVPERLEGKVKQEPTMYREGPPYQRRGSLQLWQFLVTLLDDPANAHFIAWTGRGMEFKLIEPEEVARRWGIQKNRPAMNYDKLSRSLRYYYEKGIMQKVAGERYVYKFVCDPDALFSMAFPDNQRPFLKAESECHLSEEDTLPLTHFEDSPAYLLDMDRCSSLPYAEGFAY
ELF4, sequence (Q99607 whole entry): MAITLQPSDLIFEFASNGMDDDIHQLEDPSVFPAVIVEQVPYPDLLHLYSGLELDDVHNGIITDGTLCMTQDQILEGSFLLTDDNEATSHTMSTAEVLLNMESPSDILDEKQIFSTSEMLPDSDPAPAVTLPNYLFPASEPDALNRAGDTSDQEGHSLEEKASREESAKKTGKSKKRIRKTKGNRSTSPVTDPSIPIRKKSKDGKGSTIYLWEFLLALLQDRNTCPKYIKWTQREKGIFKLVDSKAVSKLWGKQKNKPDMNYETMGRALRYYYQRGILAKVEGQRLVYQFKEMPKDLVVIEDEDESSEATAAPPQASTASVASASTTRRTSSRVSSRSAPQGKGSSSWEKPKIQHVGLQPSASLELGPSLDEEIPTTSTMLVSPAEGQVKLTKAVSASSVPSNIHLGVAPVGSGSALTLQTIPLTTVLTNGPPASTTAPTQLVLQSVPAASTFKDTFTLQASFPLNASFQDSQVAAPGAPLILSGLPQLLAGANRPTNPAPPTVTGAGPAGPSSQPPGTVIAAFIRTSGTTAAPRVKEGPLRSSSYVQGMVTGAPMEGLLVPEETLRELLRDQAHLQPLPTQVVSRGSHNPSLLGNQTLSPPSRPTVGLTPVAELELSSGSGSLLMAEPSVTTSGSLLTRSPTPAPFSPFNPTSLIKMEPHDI
ELF1, sequence (P32519 whole entry): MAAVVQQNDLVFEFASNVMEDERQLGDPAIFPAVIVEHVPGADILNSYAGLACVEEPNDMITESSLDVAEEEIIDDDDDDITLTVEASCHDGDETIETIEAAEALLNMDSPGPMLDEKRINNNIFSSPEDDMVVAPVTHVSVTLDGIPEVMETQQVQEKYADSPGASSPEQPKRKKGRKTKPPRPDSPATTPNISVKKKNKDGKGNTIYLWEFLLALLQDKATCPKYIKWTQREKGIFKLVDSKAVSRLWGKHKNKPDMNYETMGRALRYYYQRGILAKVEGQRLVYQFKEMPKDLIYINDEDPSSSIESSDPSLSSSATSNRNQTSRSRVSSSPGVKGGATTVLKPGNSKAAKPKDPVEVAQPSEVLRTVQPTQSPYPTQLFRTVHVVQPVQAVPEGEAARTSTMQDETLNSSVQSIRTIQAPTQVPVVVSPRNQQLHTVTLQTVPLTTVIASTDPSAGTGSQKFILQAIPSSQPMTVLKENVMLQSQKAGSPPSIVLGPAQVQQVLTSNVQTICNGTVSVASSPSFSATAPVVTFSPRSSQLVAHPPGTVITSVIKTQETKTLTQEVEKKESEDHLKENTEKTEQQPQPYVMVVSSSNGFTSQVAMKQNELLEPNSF

With ATACCA, the binding signal was 1.02 fold enrichment (6-mer frequency, TF over GST control) with FLI1; 1.07 fold enrichment (6-mer frequency, TF over GST control) with ELK1; 1.02 fold enrichment (6-mer frequency, TF over GST control) with GABPA; 1.01 fold enrichment (6-mer frequency, TF over GST control) with ERG; 1.06 fold enrichment (6-mer frequency, TF over GST control) with ELF1; 1.08 fold enrichment (6-mer frequency, TF over GST control) in the test with EHF. Also, the binding signal with SPIB was 1.01 fold enrichment (6-mer frequency, TF over GST control); in the test with ELK3, 1.06 fold enrichment (6-mer frequency, TF over GST control); with FEV it was 1.08 fold enrichment (6-mer frequency, TF over GST control); with ETV5, 1.01 fold enrichment (6-mer frequency, TF over GST control); in the test with HSF1, 1.03 fold enrichment (6-mer frequency, TF over GST control); with SPIC, 1.03 fold enrichment (6-mer frequency, TF over GST control). Besides, the binding signal with ELF4 is 1.09 fold enrichment (6-mer frequency, TF over GST control); with ETV2 it was 1.08 fold enrichment (6-mer frequency, TF over GST control); with CRX, 1.04 fold enrichment (6-mer frequency, TF over GST control); with ETV1, 1.05 fold enrichment (6-mer frequency, TF over GST control).
